USP2a inh – blocks human ubiquitin-specific protease USP2a; USP2 core, Ub-CHOP2 coupled fluorogenic reporter, 485/531; Potency, µM (series often up to 38.3 µM), inactives show at the top dose activity change, negative = inhibition, hits mostly inhibitors; hit rate 0.01% among 330,000; AID 463254;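 also: plate controls were DMSO wells for no effect and full inhibition by NEM control for full effect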
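USP2 core (10nM final) preincubated 30min RT with compound in 20mM Tris-HCl pH 8.0, 2mM CaCl2, 2mM beta-mercaptoethanol, 0.05% CHAPS; 25nM Ub-CHOP2 plus 25nM reporter substrate added, fluorescence (Ex485/Em531) read after 60min.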
Eya2 phos inh – inhibitors of human Eya2 phosphatase activity | AID 488837 | hit rate 0.006% among 330,000 | recombinant Eya2, OMFP fluorescence dephosphorylation (OMFP is methylfluorescein phosphate) | Potency, µM (series often up to 76.9 µM), for the others: at the highest dose activity, negative = inhibition, most hits filed as inhibitors | O00167; also: % is scaled to controls: 0 for no effect and ±100 for the full control effect
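Eya2 protein (added as 0.2 uM solution) was preincubated with compound for 10 min at ambient temperature in 50 mM HEPES pH 7.5, 50 mM NaCl, 5 uM MgCl2, 0.05% BSA, 1 mM DTT. OMFP (added at 50 uM) then reacted 10 min; fluorescence read at 485/525 nm.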
12-LOX inh – blocks human arachidonate 12S-lipoxygenase | AID 1671190 | purified 12hLO, xylenol orange hydroperoxide absorbance | hit rate 1.1% among 580,000 | Potency, µM (top dose mostly 108 µM), without a hit: at the top dose activity change, negative = inhibition, hits mostly inhibitors; also: % is scaled to controls: 0 for no effect and ±100 for the full control effect
Target sequence (P18054 whole entry, looked up): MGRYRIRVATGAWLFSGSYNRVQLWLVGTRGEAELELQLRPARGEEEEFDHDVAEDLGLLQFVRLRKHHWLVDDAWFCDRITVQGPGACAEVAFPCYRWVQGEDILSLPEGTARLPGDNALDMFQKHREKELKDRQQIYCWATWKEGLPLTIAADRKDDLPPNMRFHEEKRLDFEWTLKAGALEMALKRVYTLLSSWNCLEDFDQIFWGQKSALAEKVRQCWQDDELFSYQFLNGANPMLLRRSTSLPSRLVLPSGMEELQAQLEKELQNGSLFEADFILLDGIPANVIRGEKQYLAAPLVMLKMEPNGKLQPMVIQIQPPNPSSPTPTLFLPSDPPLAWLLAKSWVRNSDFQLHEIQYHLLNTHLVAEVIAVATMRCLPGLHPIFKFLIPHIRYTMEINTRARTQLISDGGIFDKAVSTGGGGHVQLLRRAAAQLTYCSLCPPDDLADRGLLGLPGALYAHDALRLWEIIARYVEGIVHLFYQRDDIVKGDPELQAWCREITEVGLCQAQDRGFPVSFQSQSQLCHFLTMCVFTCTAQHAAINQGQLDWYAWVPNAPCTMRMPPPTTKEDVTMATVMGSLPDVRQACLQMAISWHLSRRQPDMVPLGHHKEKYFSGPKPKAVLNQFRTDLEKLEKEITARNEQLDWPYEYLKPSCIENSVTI
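Purified human 12hLO at 150 nM in 25 mM Hepes, 0.01% Triton X-100, pH 7.0, preincubated 15 min at room temperature with compound. Reaction started with 40 uM arachidonic acid, 30 min at room temperature. Hydroperoxide measured by Fe-xylenol orange, 573/405 nm absorbance ratio.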
TSG101-PTAP inh – blocks PTAP/TSG101 interaction to inhibit HIV-1 budding | Q99816 | Fluorescence polarization, FITC-PTAP peptide / Tsg101 binding | Potency, µM (series often up to 115 µM), for inactives: at the top dose activity change, negative = inhibition, hits mostly inhibitors | 340,000 tested, under 10 active | AID 493005; active = well fitted inhibition curve with a large enough effect in the main read-out, with a control signal flat, not every such curve was filed as active; inconclusive = small, poorly fitted or top-dose-only effect, or effect the other way, or a change in a side signal; inactive = no such curve, though single readings can be large or run the other way; also: % of control where 0% means no effect
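Tsg101 binding domain (10 uM final) was mixed with compound and a FITC-labeled PTAP peptide (50 nM final) in HEPES pH 7.5 buffer with NaCl, Tween 20, EDTA and TCEP; fluorescence polarization was read after 20 min at r.t.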
An asterisk follows results filed as active; i = inactive; ? = inconclusive; · = no result given; [ ] = remark or other dose. Shown are actives, neighbours in structure and some others; about 1.1% of the full set was active somewhere. Unless noted, calls follow the shape of the dose curve; as a rule, active = well fitted curve in the direction sought with a large enough effect; inconclusive = small, poorly fitted or top-dose-only effect, or another doubt; inactive = no such curve, though single readings can be large; an effect the other way counts as inactive or inconclusive. Potency is read from the fitted curve at half-maximal effect.

SMILES | USP2a inh | Eya2 phos inh | 12-LOX inh | TSG101-PTAP inh
Cc1ccc(C=NNC(=O)c2cc(-c3cccnc3)nc3ccccc23)o1 | 1% | -1% | 10µM* | -14%
O=C(N1CCC2(CC1)CC(N(Cc1ccccc1)C1CC1)CCO2)C1(c2ccccc2)CC1 (stereo unspecified) | · | · | -2% | ·
O=C(NC1(c2ccccc2)CCC1)c1cc(=O)[nH]c2ccccc12 | · | · | 11µM* | ·
COc1ccc(-c2cc(-c3ccco3)[nH]c(=O)c2C#N)cc1 | 9% | -7% | 40µM* | -3%
S=c1[nH]cc2cnccn12 | · | · | 8.9µM* | ·
C#CCOc1c(Br)cc(/C=C2/C(=O)ON=C2C)cc1OC | 2% | -3% | 5µM* | -2%
O=C(Nc1ccc(F)cc1)N1CCC(c2nc3c(nnn3Cc3cccc(Cl)c3)c(=O)[nH]2)CC1 | -2% | 27% | -7% | -6%
Cc1nnc(SCc2ccc(Cl)cc2)nc1/C=C/N(C)C | 0% | 1% | 40µM* | -7%
CN(Cc1ccccc1)Cc1c(O)ccc2ccccc12 | 4% | 10% | 0.79µM* | -3%
O=C(CCc1ccco1)N(Cc1cccs1)C1CC1 | · | · | -31% | ·
CCCCNC(=S)N/N=C/c1cc(C)ccc1C | 1% | -2% | 50µM* | -2%
COC(=O)c1ccc(C2C(C#N)=C(N)Oc3cc(O)ccc32)cc1 (stereo unspecified) | 2% | -15% | 25µM* | 3%
Cc1oc(-c2ccc(F)cc2)cc1-c1nn2c(-c3ccco3)nnc2s1 | · | · | 11µM* | ·
CCOC(=O)c1ccc(NC(=S)NC(=O)C2CCCC2)cc1 | -2% | -5% | 40µM* | 1%
COc1cc(-c2cc(C(=O)NCc3ccco3)c3ccccc3n2)cc(OC)c1OC | 1% | -9% | ? | 0%
CCOc1ccccc1C(=O)N1[C@@H]2CC[C@H]1CC(NC(=O)c1cnc(C)cn1)C2 (stereo partly specified) | · | · | 48% | ·
O=c1oc2c(O)c(O)cc3c(=O)oc4c(O)c(O)cc1c4c23 | 1.1µM* | 0% | ? | -3%
Cc1ccc(O)c(CN2CC[C@@H](c3ccc4ccccc4c3)[C@H](O)C2)n1 | · | · | 33% | ·
CC1(C)CN=C(SCc2ccc(C(C)(C)C)cc2)NC1 | · | · | -10% | ·
CC(=O)N1CCC(C(=O)N2CCC3(CC2)NC(=O)N(c2cccc(Cl)c2)N3)CC1 | · | · | 1.3µM* | ·
CCC(CC)c1nn2c(=O)cc(COc3ccc(NC(=O)c4ccco4)cc3)nc2s1 | · | · | -23% | ·
CCCCN(CCCC)Cc1cc(=O)oc2ccc3ccccc3c12 | · | · | 35µM* | ·
COc1ccccc1-c1[nH]nc2ncc(-c3c(C)noc3C)nc12 | · | · | 7%[176 µM] | ·
CC(=O)Nc1ccc(SCCCC(=O)c2ccc(F)cc2)cc1 | · | · | -28% | ·
COC(=O)c1ccc2c(c1)C(C)(C)C(/C=C/c1ccc(O)cc1)=[N+]2C | 0% | 9% | 5.6µM* | 48%
SMILES | USP2a inh | Eya2 phos inh | 12-LOX inh | TSG101-PTAP inh
Oc1ccc(C2CCN(c3ccnc4ccccc34)CC2)cc1O | · | · | 3.1µM* | ·
COc1ccc(-c2cccc(-c3nc4ccc(Cl)cn4c3NC3CCCCC3)c2)cc1 | 6% | 4% | 7.1µM* | 5%
Oc1ccc(CCc2n[nH]c(=S)n2-c2ccc(F)cc2)cc1 | 0% | ? | 25µM* | -3%
CNC(=O)NC(=O)COC(=O)c1cc(-c2ccco2)nc2ccccc12 | · | · | 16µM* | ·
Cc1cccc(NC(=S)/N=C(\N)Nc2nc(C)c3ccc(C)cc3n2)c1 | -1% | 14% | ? | -1%
COc1ccccc1C(=O)NC(=S)/C=C1/N(C)c2ccccc2C1(C)C | -9% | -1% | 28µM* | -2%
O=C1NC(=NC2CCCCC2)C2(CCCN(Cc3ccccc3)C2)N1c1cccnc1 (stereo unspecified) | · | · | 1%[6.33 µM] | ·
CN(C)c1ccc(-c2cc(O)c3ncccc3c2)cc1 | 0% | -1% | -6% | -11%
CC(NC(=O)CSc1nc2c(cc1C#N)CCCC2)c1ccccc1 (stereo unspecified) | · | · | 9% | ·
Cc1ccc(-c2c[nH]c(=S)n2-c2ccccc2F)cc1 | 3% | 5% | 35µM* | 0%
S=c1[nH]cc(Cc2ccccc2)s1 | 2% | -2% | 7.9µM* | -1%
CC(C)=CCCC(C)CC=O (stereo unspecified) | · | · | 6%[176 µM] | ·
CC(=O)NC1(C)CCCN(Cc2cccc(-c3c(C)noc3C)c2)C1 (stereo unspecified) | · | · | 40µM* | ·
Cc1ccc(N/N=C/c2ccc(C)s2)cc1 | · | · | 56µM* | ·
N#CC1=C2SCN(Cc3ccccc3)CN2C(=O)CC1c1ccccc1F (stereo unspecified) | 2% | -4% | · | 0%
CN(C)C[C@H]1O[C@@H](CO)[C@@H](O)[C@H]1N1CCN(c2ncccn2)CC1 | · | · | -14% | ·
Cc1ccc(C(=O)Nc2sccc2C#N)s1 | · | · | 50µM* | ·
Cc1cc(C)cc(NC(=S)/N=C(\N)Nc2nc(C)c3ccccc3n2)c1 | -1% | -1% | 45µM* | 2%
CCCCn1nnnc1C1(C)CCC(=O)N1c1ccc(N2CCOCC2)cc1 (stereo unspecified) | · | · | -1% | ·
CC(C)C(C)NC(=O)CSc1ccc2ccccc2n1 (stereo unspecified) | · | · | 21% | ·
COc1ccc(NC(=O)c2cn(-c3ccccc3)nc2-c2ccncc2)cc1 | 2% | -1% | 26% | 5%
CCc1cc(Cn2nc(-c3ccccc3)cc2C(=O)NCCOC)on1 | -2% | 16% | -9% | 1%
Cc1noc(C2CC3(CCN(C(=O)c4nn(C)c5ccccc45)CC3)CN2C)n1 (stereo unspecified) | · | · | 25% | ·
COc1ccccc1Nc1ccc2c(O)cc(S(=O)(=O)O)cc2c1 | · | · | 10µM* | -6%
CCOc1ccc(C(=O)N/N=C/c2ccc(-c3ccc(S(=O)(=O)Nc4ncccn4)cc3)o2)cc1 | 2% | -23% | 6% | -4%
SMILES | USP2a inh | Eya2 phos inh | 12-LOX inh | TSG101-PTAP inh
COC(=O)C(Br)(C(=O)OC)C(OC)(C(=O)OC)C(=O)OC | · | · | 0.71µM* | ·
CC1CCN(C(=S)c2cn(Cc3cccc(F)c3)c3ccccc23)CC1 | -2% | 7% | 45µM* | -7%
Cc1ccc(S(=O)(=O)NC[C@H]2OC[C@@H](NCc3ccncc3)[C@@H]2O)cc1 | · | · | 12%[176 µM] | ·
COCC1CN(C(C)=O)CC12CCN(C(=O)C1CNC1)CC2 (stereo unspecified) | · | · | 25µM* | ·
O=C(O)C1(c2ccc(Cl)cc2)CCCC1 | · | · | 0% | ·
Nc1c(N)c2ccccc2oc1=O | 1% | 22% | -18% | -3%
COc1ccc(/C=C/C(=O)OCC(=O)Nc2ccc(S(N)(=O)=O)cc2)cc1OC | -1% | 2% | 0% | 1%
O[C@@H]1C[C@@H](c2nc(Cc3ccc(F)cc3Cl)no2)N(Cc2cc3ccccc3o2)C1 | · | · | -11%[176 µM] | ·
OCC1(Cc2ccccc2)CCN(C2CCN(c3ccc(F)c(F)c3)CC2)CC1 | 12% | 2% | 50µM* | -6%
O=C(CS(=O)(=O)Cc1ccccc1)Nc1nnc(C(F)(F)F)s1 | 0% | 5% | 7% | -2%
C=C(C)C1CCC(C)(O)CC1 (stereo unspecified) | · | · | 10%[176 µM] | ·
COC(=O)[C@@]1(C)[C@H]2C(=O)N(Cc3ccccc3)C(=O)[C@H]2[C@H]2CN=C(SCc3ccc(C)cc3)N21 | 2% | -2% | 40µM* | -2%
COc1cccc(C2CC(c3ccccc3Cl)n3nc(N)nc3N2)c1 (stereo unspecified) | 1% | -4% | -19% | -6%

Assay outcomes (PubChem BioAssay)
